Compound activity (PubChem BioAssay)
CDC25B-CDK2 inh: human CDC25B-CDK2/CyclinA binding inhibition | P30305+P24941 | HTRF CDC25B-CDK2/CyclinA binding, anti-His/anti-Flag; hits give high values | z-score (concentration not given with the values) | actives 0.72% (n = 94,000); in the data active = z-score above about 3.2
TAR Tat displ: HIV-1 TAR-Tat binding disruption; z-score (test concentration not listed); actives 0.6% (n = 100,000); HIV-1 TAR RNA, Tat peptide displacement FRET; hits give high values; active = z-score of 3 or more in at least 2 runs
Starred values were filed as active, the others as inactive; nt = no result shown. A selection: hits, their analogues and other compounds. The true share with any hit is near 0.9%.

SMILES	CDC25B-CDK2 inh	TAR Tat displ
Cc1nn(CC(=O)N2CCCC2)c(C)c1S(=O)(=O)N1CCCC(C(=O)N2CCCCC2)C1 (stereo not drawn)	nt	-0.13
CCCc1cc(=O)n2nc(N(C)CC(=O)NC3CCCc4ccccc43)sc2n1 (stereo not drawn)	-1.58	1.79
Oc1ccc2c(c1)O[C@H](c1ccc(O)c(O)c1)[C@@H](O)C2	nt	3.12
CCCNC(=O)[C@H]1O[C@@H]1C(=O)N[C@H](C(=O)N1CCC[C@H]1C(=O)O)C(C)CC (stereo partly drawn)	nt	0.38
Cc1noc(NS(=O)(=O)c2ccc(NC(=O)c3nn(-c4ccccc4)ccc3=O)cc2)c1C	-0.82	15.6*
Cc1ccc2nc(Nc3nc4c(c(=O)[nH]3)CCCC4)nc(C)c2c1	10.2	0.36
Cc1c(C(=O)O)sc2ncnc(Nc3ccc(C(C)C)cc3)c12	nt	2.58
COc1cccc(C2CC(=O)N3CN(Cc4ccccc4)CSC3=C2C#N)c1 (stereo not drawn)	5.25*	-0.29
CCc1ccc(C2CC(=O)N3CN(C4CCCCC4)CSC3=C2C#N)cc1 (stereo not drawn)	3.9*	-1.18
COc1cc2c(NC3CCN(C)CC3)nc(N3CCCN(C)CC3)nc2cc1OCCCN(C)C	nt	12.4*
COc1ccccc1Nc1nc(-c2c(C)nc3ccccn23)cs1	-1.83	2.5
Brc1ccc(CNc2n[nH]c(-c3ccco3)n2)cc1	-2.66	1.84
CSc1cccc(-n2nnc(C(N)=O)c2C)c1	-1.75	0.19
COc1ccc(N2CSC3=C(C#N)C(c4cccc(OC)c4)CC(=O)N3C2)cc1 (stereo not drawn)	6.07*	0.29
Cc1ccc(OCc2cc(=O)n3nc(-c4ccccc4)sc3n2)cc1C	1.73	4.47*
C=CCNC(=S)Nc1ccc2nc3c4ccccc4c4ccccc4c3nc2c1	4.68*	nt
Cc1ccc(C)c(N2CCN(Cc3noc4ccccc34)CC2)c1	nt	2.12
Cc1ccc(-n2nc3c(c2NC(=O)c2ccc(Br)cc2)CS(=O)(=O)C3)cc1	nt	1.02
CC(C)c1ccc(S(=O)(=O)N2CCCC(c3nc(-c4ccccc4)no3)C2)cc1 (stereo not drawn)	nt	1.92
COc1ccc(OC)c(NC(=O)C(=O)NCCc2ccccn2)c1	-2.85	nt
CCCCNc1cc(N2CCN(CCO)CC2)c2noc3c2c1C(=O)c1ccccc1-3	0.83	7.7*
O=C(NC(NC(=S)Nc1cccc2ccccc12)C(Cl)(Cl)Cl)c1ccccc1F (stereo not drawn)	5.27*	nt
CC1CCC(NC(=O)C2(C)Cn3c(cc4occc43)C(=O)N2CCCN2CCCC2)CC1 (stereo not drawn)	nt	-0.52
CC(C)(C)C1CCC(C(=O)Nc2ccc3nc4n(c(=O)c3c2)CCCC4)CC1 (stereo not drawn)	-0.03	-0.45
COCCNc1cc(N2CCCCC2)c2noc3c2c1C(=O)c1ccccc1-3	1.71	8.06*
SMILES	CDC25B-CDK2 inh	TAR Tat displ
COc1cc(OC)cc(C(=O)Nc2sc3c(c2C(N)=O)CCCC3)c1	-0.63	nt
CCn1c(SCC(=O)Nc2nc(C)cs2)nnc1-c1cc2ccccc2o1	nt	5.35*
CCOC(=O)c1cnc2ccc(Br)cc2c1NCc1ccco1	-3.2	-1.22
Cc1ccc2c(c1)NC(SCC(=O)N1CCCCC1C)=NS2(=O)=O (stereo not drawn)	nt	2.1
O=S(=O)(c1ccc2ccccc2c1)N1CCN(Cc2ccc3c(c2)OCO3)CC1	-0.97	9.03*
COc1ccc(-c2c(C)nn3c(C)cc(C)nc23)cc1OC	-1.09	0.69
COc1ccc(S(=O)(=O)c2cn(C)c3ccc(OC)cc3c2=O)cc1	0.01	0.32
CC1CCCCC1NC(=O)CN(C)S(=O)(=O)c1ccc2c(c1)C(C)(C)C(=O)N2C (stereo not drawn)	nt	1.18
O=C(Nc1ccccc1Br)N1CCSc2ccccc21	nt	0.38
CCOC(=O)c1c(N)n(CCc2ccccc2)c2nc3ccccc3nc12	0.32	0.65
O=C(c1ccc(Br)cc1)N(Cc1cccc(F)c1)C1CCS(=O)(=O)C1 (stereo not drawn)	-0.93	1.39
O=C(CCN1C(=O)/C(=C/c2ccc3c(c2)OCO3)SC1=S)Nc1nc(-c2ccccc2)cs1	-39.2	nt
O=C(/C=C/c1ccco1)Nc1ccc(C(=O)O)cc1NC(=O)/C=C/c1ccco1	16.8*	nt
COc1ccc(Nc2cc(N3CCN(C)CC3)c3noc4c3c2C(=O)c2ccccc2-4)cc1	7.54*	0.88
COc1cc(-c2ccc(OCC(=O)c3ccccc3)cc2)cc(=O)c2c(C)oc(C)c12	-1.44	1.71
CCN1CCN(c2cc(Nc3ccc4c(c3)OCO4)c3c4c(onc24)-c2ccccc2C3=O)CC1	1.21	1.13
COc1cc(C2CC(=O)N3CN(C)CSC3=C2C#N)ccc1OCc1ccccc1 (stereo not drawn)	4.08*	-1.26
CC(C)CN(CC(C)C)C(=O)Cn1c(=O)oc2ccccc21	-0.29	nt
O=c1cc(-c2ccccc2)nc2nc(-c3ccco3)[nH]n12	-0.39	6.53*
Cc1nn2c(=O)cc(COc3cccc(C)c3C)nc2s1	-1.02	-0.75
Cc1cc2nc(CSc3ccccc3N)c(=O)[nH]c2cc1C	nt	-0.63
COc1cccc(C2CC(=O)N3CN(c4ccccc4)CSC3=C2C#N)c1OC (stereo not drawn)	3.46*	1.68
Cc1ccc(C(=O)Nc2ccc(S(=O)(=O)Nc3onc(C)c3C)cc2)o1	-1.13	nt
Cc1ccccc1Cn1c(/C=C/c2ccco2)nc2ccccc21	3.55*	-6.72
O=C(c1cnn2cc(Br)cnc12)N1CCCC1c1ccccc1F (stereo not drawn)	0.63	1.55
SMILES	CDC25B-CDK2 inh	TAR Tat displ
COc1cccc(Nc2cc(N3CCN(C)CC3)c3noc4c3c2C(=O)c2ccccc2-4)c1	10.9*	0.5
CC1=CC(=O)N(c2nc(-c3ccc(Cl)cc3)cs2)C1=O	-1.32	nt
COc1cc(NC(=O)C(C)CS(=O)(=O)c2ccc3c(c2)NC(=O)C(C)S3)cc(OC)c1 (stereo not drawn)	nt	15.3*
Cc1nc(N2CCOCC2)cc(N2CCN(S(=O)(=O)c3cccc(Cl)c3)CC2)n1	-0.98	0.43
Cc1ccc(CNC(=O)c2cc3n(n2)CC(C)(C(=O)NC2CCCC2)N(C)C3=O)o1 (stereo not drawn)	nt	1.79
N#CC1=C2N=C(N)c3ccccc3N2C2=C(C(=O)CCC2)C1c1cccc(Br)c1 (stereo not drawn)	18.1*	-5.1
O=C(c1cnn2cc(Br)cnc12)N1CCCC1c1cccc(F)c1 (stereo not drawn)	0.57	29.5*
CC1CCCC(NC(=O)CN2C(=O)CSc3ccc(S(=O)(=O)N4CCCCC4)cc32)C1C (stereo not drawn)	nt	0.11
Cn1ncc2c(NCc3ccccc3Cl)nc(N3CCC(N4CCCCC4)CC3)nc21	nt	0.43
CC(C)(C)c1csc(NC(=O)CSc2ccccc2)n1	nt	0.21
Cc1nc2c(C)cccn2c(=O)c1Cc1nnc(SCC(=O)Nc2ccc(C(C)C)cc2)n1C	-0.42	-0.62
Oc1ccccc1CNc1nc2c(s1)CCc1ccccc1-2	-1.46	1.07
CN1CCN(c2cc(Nc3ccc4c(c3)OCCO4)c3c4c(onc24)-c2ccccc2C3=O)CC1	10.5*	-6.99
CCN(C1CCCCC1)S(=O)(=O)c1ccc(S(=O)(=O)N2CCN(c3ncccn3)CC2)cc1	0.83	0.74
CCc1ccc2oc(C(=O)Nc3nc(-c4ccc(C)s4)ns3)cc(=O)c2c1	-0.33	0.26
Cc1ccc(C)c(S(=O)(=O)Nc2ccc3oc(C)c(C(=O)O)c3c2)c1	0.27	14.3*
Cc1ccc(S(=O)(=O)Nc2ccc3c(c2)ncn3-c2ccccc2)cc1	-0.26	nt
CCOC(=O)c1nc2ccccc2nc1C	nt	1.52
CCC(=O)Nc1cc2nc3[nH]c(=O)[nH]c(=O)c3nc2cc1C	1.35	-5.43
O=C1c2c(O)cc(O)cc2OC(c2ccc(O)c(O)c2)C1O (stereo not drawn)	-1.04	nt
COC(=O)Cc1c(C)nc2nc(N)[nH]n2c1=O	0.47	-0.21
